Compound activity deposited in PubChem by The Scripps Research Institute Molecular Screening Center.
Shown are actives, neighbours in structure and some others; about 2.7% of the full set was active somewhere.
PAFAH2 inh: inhibitors of human PAFAH2. Q99487. recombinant PAFAH2, FP-rhodamine activity probe, fluorescence polarization. inhibition, % at 3.39 µM. hit rate 0.99% among 340,000;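 active = inhibition above the mean over all tested compounds plus 3 SD, cut at about 30% in these data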;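 note: inhibitors block probe labeling of enzyme so polarization drops; 0% = enzyme with DMSO and 100% = wells lacking PAFAH2 protein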
TCR CD3 inh: blocks the human TCR-CD3 interaction. TAMRA-labeled TCR probe fluorescence, biochemical. inhibition, % at 9.4 µM. hit rate 0.37% among 360,000. AID 651800; in the data active = inhibition above about 19%;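 note: recombinant mutant TCR 2C K166C tagged with TAMRA read by polarization; 0% = receptor in buffer alone and 100% = receptor with positive control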
pPAFAH FP inh: pPAFAH (human) enzyme inhibition | Q13093 | recombinant pPAFAH, FP-rhodamine probe fluorescence polarization | inhibition, % at 3.39 µM | hit rate 1.5% among 330,000 | AID 463082;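 active = inhibition above the mean inhibition across the screen plus 3 SD, cut at about 25% in these data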;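 note: inhibitors block binding of the rhodamine activity-based probe so polarization drops; 0% = enzyme with DMSO and 100% = wells lacking pPAFAH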
PAFAH1B2 inh: blocks human PAF acetylhydrolase 1b catalytic subunit 2; inhibition, % at 3.39 µM; hit rate 1.2% among 340,000; AID 492953; recombinant PAFAH1B2, FP-rhodamine activity probe, fluorescence polarization;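 active = inhibition above the mean of all tested compounds plus 3 SD, cut at about 24% in these data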;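 note: 0% = enzyme with DMSO and 100% = wells lacking PAFAH1B2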
Target sequence (P68402 whole entry, looked up): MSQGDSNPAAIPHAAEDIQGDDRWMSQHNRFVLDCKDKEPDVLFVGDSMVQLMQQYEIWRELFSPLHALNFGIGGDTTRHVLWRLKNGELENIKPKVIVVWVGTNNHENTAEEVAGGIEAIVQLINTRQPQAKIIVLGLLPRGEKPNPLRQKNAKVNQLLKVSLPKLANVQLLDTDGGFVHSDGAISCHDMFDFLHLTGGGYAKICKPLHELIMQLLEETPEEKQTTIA
PAFAH1B3 inh: blocks human PAF acetylhydrolase 1B catalytic subunit 3. inhibition, % at 3.39 µM. AID 492972. recombinant PAFAH1B3, FP-rhodamine probe, fluorescence polarization. hit rate 0.28% among 340,000. Q15102;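 active = inhibition above the screen-wide average of all tested compounds plus 3 SD, cut at about 25% in these data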;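 note: 0% = enzyme with DMSO only and 100% = wells lacking PAFAH1B3 protein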
Target sequence (Q15102 whole entry, looked up): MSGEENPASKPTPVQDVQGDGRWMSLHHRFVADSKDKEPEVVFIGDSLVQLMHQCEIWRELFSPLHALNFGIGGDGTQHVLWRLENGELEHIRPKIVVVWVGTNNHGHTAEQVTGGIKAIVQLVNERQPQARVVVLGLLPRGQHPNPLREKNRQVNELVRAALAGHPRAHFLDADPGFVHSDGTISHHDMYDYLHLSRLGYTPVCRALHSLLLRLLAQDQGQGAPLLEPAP
Numbers without * were called inactive; . = no result given.

SMILES	PAFAH2 inh	TCR CD3 inh	pPAFAH FP inh	PAFAH1B2 inh	PAFAH1B3 inh
Cc1ccc(Nc2cc(C)nn2-c2nc(C)cc(=O)[nH]2)cc1	4	.	30*	-2	3
COc1ccc(N2CCN(S(=O)(=O)CCNC(=O)C3CC(=O)N(c4ccccc4)C3)CC2)cc1 (stereo not given)	5	2	7	1	6
CCOc1ncccc1C(=O)OCC(=O)Nc1ccc(S(=O)(=O)N2CCOCC2)cc1	3	-4	4	1	8
O=C(Sc1ccc(Cl)cc1)c1ccccn1	7	-5	8	4	2
CCOc1ccc(-c2nnn(CC(=O)NCc3ccccc3)n2)cc1	-4	-3	4	1	0
O=C(COc1coc(CN2CCc3ccccc32)cc1=O)NCCc1ccccc1	1	4	4	28*	5
S=C(Nc1ccccn1)NC1CCCCC1	.	1	5	.	.
COc1ccccc1C(O)P(=O)(OCC(C)C)c1ccc(N(C)C)cc1 (stereo not given)	2	5	-2	3	9
O=c1cc(-c2ccccc2)oc2cc(O)ccc12	-3	-3	.	2	3
CCOC(=O)c1c(-c2ccc(C)o2)csc1NC(=O)CN1CCCCC1	-1	-2	5	-3	3
O=S1(=O)CC(N2CCCCC2)CN1Cc1ccc(F)cc1 (stereo not given)	.	-3	.	.	.
COc1ccc(S(=O)(=O)NCC2CCC(C(=O)O)CC2)cc1 (stereo not given)	2	-7	5	6	6
OCC[C@H]1C[C@H](O)[C@@H](O)[C@]2(OCCc3ccccc32)O1	7	1	26*	0	7
COc1cc(CC(=O)N2CCc3ccccc32)cc(OC)c1OC	-2	-1	1	2	15
CCN(Cc1ccccc1)c1ccc(/C=N/NC(=O)c2cccc(S(=O)(=O)N3CCOCC3)c2)cc1	-7	-10	28*	13	3
Cc1cccc(CS(=O)(=O)Cc2ccc(C(=O)NCc3cccnc3)o2)c1	8	-5	24	-7	6
COc1ccc(OC)c(NC(=O)COC(=O)c2c(C)noc2C)c1	4	2	0	-1	-4
Cc1ccc(SCCC(=O)Nc2ccc(Br)c(C)c2)cc1	-2	4	-1	15	2
O=C(O)c1cc(NN=Nc2cccc([N+](=O)[O-])c2)cc([N+](=O)[O-])c1	10	2	27*	7	9
CCC(C)[C@H]1CNC(=S)N1CCc1cc(C(F)(F)F)cc(C(F)(F)F)c1 (stereo not given in full)	-5	5	27*	3	19
CCn1c2ccccc2c2cc(NC(=O)COC(=O)c3ccc(O)cc3)ccc21	24	6	33*	-1	13
O=C(O)C1CCN(S(=O)(=O)c2ccc(Cl)s2)CC1	1	-12	-2	27*	8
NC(=O)C1CC(=O)N(c2ccc(OCc3ccc(Cl)cc3)cc2)C1 (stereo not given)	-6	-3	9	28*	4
C[C@H]1COC(=O)[C@@H](Cc2ccc(F)cc2)CC/C=C/C[C@H](CC(=O)N(CCO)Cc2ccccc2)C(=O)N1	-7	0	1	25*	-2
Cc1cc(C)c(OCC(=O)OCC(=O)NCCC2=CCCCC2)c(C)c1	-1	4	33*	3	8
SMILES	PAFAH2 inh	TCR CD3 inh	pPAFAH FP inh	PAFAH1B2 inh	PAFAH1B3 inh
O=C1NC[C@@H](c2ccccc2)OC(=O)[C@@H](Cc2ccc(F)cc2)CC/C=C/C[C@H]1CC(=O)N(CCO)Cc1ccccc1	1	-1	20	66*	10
O=C1NC[C@H](c2ccccc2)OC(=O)[C@H](Cc2ccc(F)cc2)C/C=C\C[C@H]1CC(=O)N(CCO)Cc1ccccc1	-6	7	12	51*	12
Cc1noc(C)c1COc1ccccc1C(=O)NC(C)CCc1ccccc1 (stereo not given)	-5	3	.	2	0
CCCNC(=O)C1CC(=O)N(c2ccc(OCc3ccc(Cl)cc3)cc2)C1 (stereo not given)	-3	-1	9	30*	0
Cn1cc([C@]2(O)C(=O)Nc3ccc(F)cc32)c2ccccc21	.	6	.	.	.
O=C(CCc1nnc2ccc(NCc3ccc(F)cc3)nn12)NC1CCCC1	4	-10	2	0	0
COc1ccc2nc3n(c(=O)c2c1)-c1ccccc1C(=O)NC3Cc1ccccc1 (stereo not given)	.	-1	1	.	.
Cc1ccc(C(=O)O/N=C(\N)Cc2cccs2)c(Cl)c1	35*	.	12	5	1
Cn1c(=O)c2nc3ccccc3nc2n(C)c1=O	2	7	3	4	10
Cc1ccsc1C(=O)OCC(=O)NC1CCS(=O)(=O)C1 (stereo not given)	3	1	1	3	2
CCN(CC)c1ccc(N=Cc2ccccc2[N+](=O)[O-])cc1	4	13	33*	0	10
Cc1ccc(S(=O)(=O)N2CCCC2c2nc3ccccc3s2)cc1 (stereo not given)	7	1	31*	7	3
O=[N+]([O-])c1ccccc1-c1ccc(/C=N/n2cnnc2)o1	3	5	10	0	-2
N#CC1=C2N=C(N)c3ccccc3N2C2=C(C(=O)CCC2)C1c1ccc(F)cc1 (stereo not given)	13	-3	3	-1	8
Cc1oc(C)c2c(=O)ccc3c(c12)OC(N)=C(C#N)C3c1ccccc1Cl (stereo not given)	4	-2	25*	-10	-1
O=C(CSc1nnc(CCc2ccccc2)n1-c1ccc(Cl)cc1)NCc1ccccc1	5	-8	35*	9	5
Oc1c(I)cc(Cl)c2cccnc12	-1	9	31*	11	16
COc1ccccc1N1CCN(CCN2C(=O)CC(=C3c4ccccc4-c4ccccc43)C2=O)CC1	.	.	29*	.	.
NC1=NC(=O)/C(=C/c2cn(CCC(=O)O)nc2-c2ccc(Cl)cc2)S1	5	4	1	50*	6
Cc1ccc(NC(=O)c2ccc(Cl)c(S(=O)(=O)N3CCc4ccccc43)c2)nc1	-13	-9	.	-10	-9
Cc1ccc(S(=O)(=O)N(C)C)cc1NC(=O)COC(=O)CCNS(=O)(=O)c1ccccc1	5	-8	.	11	3
N#CC1=C2N=C(N)c3c(sc4c3CCCCC4)N2C2=C(C(=O)CCC2)C1c1ccccc1 (stereo not given)	12	2	30*	7	12
CCOc1cc(NS(=O)(=O)c2ccccc2)c(OCC)cc1NC(=O)c1ccco1	9	0	31*	2	7
Cc1cn([C@H]2C[C@H](O)[C@@H](CNCc3cccn3-c3nccs3)O2)c(=O)[nH]c1=O	.	-1	.	.	.
Cn1c(SCC(=O)NC(=O)NCc2ccccc2)nnc1C(F)(F)F	3	-1	1	3	4
Oc1ccc(NCc2ccccc2OCc2ccccc2F)cc1	4	11	31*	4	11
